# PubChem BioAssay
# A number with no mark means an inactive call. A call without a number means that no potency is given here. For some of these results: Potency and affinity values are given separately. Activity calls are given as the source filed them. Unless noted, how the calls were made is not given here.
# Key:
# [1] = antimalarial activity against Dd2 strain (AID 2302;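 active means growth inhibition above 50% at the single 2 µM test dose, taken to imply half-maximal potency below 2 µM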); conditions: P. falciparum Dd2 in RBCs, LDH growth readout, 72 h; at 2 µM; hits give high values
# [2] = target: L-lactate dehydrogenase (Plasmodium falciparum (isolate CDC / Honduras)) (UniProt Q27743); assay: PfLDH activity inhibition – cell lysate, 3D7 strain, counter-screen for P. falciparum growth inhibition project (AID 2304); conditions: P. falciparum 3D7 crude extract, LDH APAD/NBT absorbance; at 2 µM; hits give high values
# Sequence of L-lactate dehydrogenase (Plasmodium falciparum (isolate CDC / Honduras)) (Q27743 whole entry, looked up): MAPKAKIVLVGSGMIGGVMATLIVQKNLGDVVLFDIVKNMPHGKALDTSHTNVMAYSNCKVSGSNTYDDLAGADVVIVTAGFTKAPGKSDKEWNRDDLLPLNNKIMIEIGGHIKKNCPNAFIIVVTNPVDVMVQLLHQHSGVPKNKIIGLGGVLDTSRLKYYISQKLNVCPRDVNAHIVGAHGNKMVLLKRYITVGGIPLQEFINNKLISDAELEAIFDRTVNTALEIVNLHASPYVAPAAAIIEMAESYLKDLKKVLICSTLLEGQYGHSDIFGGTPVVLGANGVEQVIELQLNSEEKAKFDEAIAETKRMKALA
# [3] = inhibition of 3D7 malaria parasite growth – strain 3D7 (AID 2306); conditions: P. falciparum 3D7 erythrocytic growth, LDH absorbance, 72 h; at 2 µM; hits give high values
# [4] = target: Calcium-dependent protein kinase 1 (Plasmodium falciparum (isolate 3D7)) (UniProt P62344); assay: PfCDPK1 kinase inhibitors, biochemical, TCAMS library (AID 1159585; cut-off not given, nearly all actives have IC50 up to about 0.98 µM;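 further: inhibitors leave more ATP so luminescence rises with inhibition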); conditions: recombinant PfCDPK1, Kinase-Glo ATP depletion luminescence
# Sequence of Calcium-dependent protein kinase 1 (Plasmodium falciparum (isolate 3D7)) (P62344 whole entry, looked up): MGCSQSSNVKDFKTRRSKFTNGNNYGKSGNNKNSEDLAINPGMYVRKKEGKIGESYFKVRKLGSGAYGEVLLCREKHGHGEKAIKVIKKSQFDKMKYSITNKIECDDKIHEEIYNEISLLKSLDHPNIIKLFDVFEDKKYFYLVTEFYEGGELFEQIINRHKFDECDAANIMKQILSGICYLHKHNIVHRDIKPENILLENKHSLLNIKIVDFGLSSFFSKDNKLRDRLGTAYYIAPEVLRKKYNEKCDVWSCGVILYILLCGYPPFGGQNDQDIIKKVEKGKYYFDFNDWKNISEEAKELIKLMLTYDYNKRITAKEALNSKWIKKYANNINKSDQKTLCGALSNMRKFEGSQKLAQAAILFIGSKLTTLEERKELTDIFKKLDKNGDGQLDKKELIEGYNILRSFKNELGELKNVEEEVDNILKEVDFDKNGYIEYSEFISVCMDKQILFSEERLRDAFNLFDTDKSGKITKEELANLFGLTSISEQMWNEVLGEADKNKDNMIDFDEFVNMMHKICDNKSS
# [5] = target: Plasmodium falciparum protein kinase 6 (PK6, PF3D7_1337100) (UniProt Q8IDW1); assay: PfPK6 kinase inhibitors, biochemical, TCAMS library (AID 1159586); conditions: recombinant PfPK6, Kinase-Glo ATP depletion luminescence
# Sequence of Plasmodium falciparum protein kinase 6 (PK6, PF3D7_1337100) (Q8IDW1 1-305): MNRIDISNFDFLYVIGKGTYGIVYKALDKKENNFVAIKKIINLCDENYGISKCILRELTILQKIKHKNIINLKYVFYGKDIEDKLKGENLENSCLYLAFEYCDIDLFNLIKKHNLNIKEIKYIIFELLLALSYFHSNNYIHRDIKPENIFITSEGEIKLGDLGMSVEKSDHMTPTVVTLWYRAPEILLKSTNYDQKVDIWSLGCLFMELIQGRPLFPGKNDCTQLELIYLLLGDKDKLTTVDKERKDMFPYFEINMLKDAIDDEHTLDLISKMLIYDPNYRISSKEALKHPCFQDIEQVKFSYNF
# [6] = target: Protein kinase 7 (PK7), Plasmodium falciparum 3D7 (PF3D7_0213400) (UniProt Q7YTF7); assay: inhibition of Plasmodium PK7 catalytic activity – biochemical, TCAMS antimalarial set, Kinase-Glo luminescence (AID 1159587); conditions: recombinant PfPK7, Kinase-Glo ATP depletion luminescence
# Sequence of Protein kinase 7 (PK7), Plasmodium falciparum 3D7 (PF3D7_0213400) (Q7YTF7 1-343): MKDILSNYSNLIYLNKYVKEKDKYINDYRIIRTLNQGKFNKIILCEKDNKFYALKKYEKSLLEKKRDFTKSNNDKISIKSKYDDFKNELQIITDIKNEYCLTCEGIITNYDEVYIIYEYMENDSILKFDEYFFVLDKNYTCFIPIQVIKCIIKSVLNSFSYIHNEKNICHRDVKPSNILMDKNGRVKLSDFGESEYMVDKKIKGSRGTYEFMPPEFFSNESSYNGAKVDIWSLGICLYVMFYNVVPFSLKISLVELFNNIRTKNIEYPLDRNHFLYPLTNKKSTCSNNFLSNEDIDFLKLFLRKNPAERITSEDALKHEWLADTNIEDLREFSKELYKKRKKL
# [7] = target: Calcium-dependent protein kinase 4 (Plasmodium falciparum (isolate 3D7)) (UniProt Q8IBS5); assay: PfCDPK4 kinase inhibitors, biochemical, TCAMS library (AID 1159588; cut-off not given, nearly all actives have IC50 up to about 0.91 µM); conditions: recombinant PfCDPK4, Kinase-Glo ATP depletion luminescence
# Sequence of Calcium-dependent protein kinase 4 (Plasmodium falciparum (isolate 3D7)) (Q8IBS5 whole entry, looked up): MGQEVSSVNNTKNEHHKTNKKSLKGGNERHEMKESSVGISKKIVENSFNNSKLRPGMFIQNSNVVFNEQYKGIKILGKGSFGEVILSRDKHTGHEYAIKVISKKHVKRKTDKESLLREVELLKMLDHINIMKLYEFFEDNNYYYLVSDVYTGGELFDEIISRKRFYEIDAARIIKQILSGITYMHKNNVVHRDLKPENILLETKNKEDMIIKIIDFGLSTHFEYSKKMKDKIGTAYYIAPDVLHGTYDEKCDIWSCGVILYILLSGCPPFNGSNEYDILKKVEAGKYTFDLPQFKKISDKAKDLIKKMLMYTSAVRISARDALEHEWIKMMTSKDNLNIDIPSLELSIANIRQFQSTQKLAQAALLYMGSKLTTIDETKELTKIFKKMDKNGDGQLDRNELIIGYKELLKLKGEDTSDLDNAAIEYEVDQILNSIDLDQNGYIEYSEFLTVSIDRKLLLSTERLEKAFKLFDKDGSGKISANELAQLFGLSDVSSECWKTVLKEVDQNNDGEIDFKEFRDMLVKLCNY
# [8] = HepG2 cytotoxicity, primary screen, cytotoxicity control for P. falciparum antimalarial project, cell-based, ATP luminescence (AID 2303;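 active means inhibition above 50%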); conditions: HepG2 viability, 24-48 h, at 10 µM, hits give high values
Structure (SMILES),growth inhibition [1],inhibition [2] [%],growth inhibition [3],outcome [4],outcome [5],outcome [6],outcome [7],inhibition [8]
Cc1[nH]c(C)c(-c2ccc(Oc3cc(Cl)cc(Cl)c3)cc2)c(=O)c1Br,97% (active),-6,96% (active),inactive,inactive,inactive,inactive,
Cc1ccc2ccncc2c1N,4%,-6,96% (active),inactive,inactive,inactive,inactive,
CCCCOc1c(CCNCCCCNCCc2cc(OC)c3ccccc3c2OCCCC)cc(OC)c2ccccc12,47%,7,91% (active),inactive,inactive,inactive,inactive,
CCOc1ccc(CNCCCCCCNCc2ccc(OCC)c3ccccc23)c2ccccc12,75% (active),-4,101% (active),inactive,inactive,inactive,inactive,
Cc1nc(N)nc(N)c1-c1ccc(Br)c(Br)c1,1%,-2,94% (active),inactive,inactive,inactive,inactive,
Oc1cc2ccccc2cc1CNC1CCCCC1,89% (active),-9,98% (active),inactive,inactive,inactive,inactive,
NC(=NCC1CC1c1ccccc1)c1cccc(C(N)=NCC2CC2c2ccccc2)n1 (configuration not stated),-2%,0,95% (active),inactive,inactive,inactive,inactive,
CC(C)(C)c1ccc(-c2nc3c(ccc4nc(N)nc(N)c43)[nH]2)cc1,101% (active),1,100% (active),inactive,inactive,inactive,inactive,
FC(F)(F)c1ccc2c(NCCCNc3ccnc4cc(C(F)(F)F)ccc34)ccnc2c1,101% (active),3,100% (active),inactive,inactive,inactive,inactive,
Cc1cc(=O)c(-c2ccc(Oc3ccc(OC(F)(F)F)cc3)cc2)c(C)[nH]1,61% (active),0,93% (active),inactive,inactive,inactive,inactive,
CCCCCCCc1c(C)[nH]c2ccc(F)cc2c1=O,96% (active),-5,98% (active),inactive,inactive,inactive,inactive,
CCOC(=O)c1nc2ccc(SC3CCCCC3)cn2c1Br,3%,3,86% (active),inactive,inactive,inactive,inactive,
CC(C)c1ccc(Cn2cc(-c3ccncc3)c3cc(OCc4ccccc4)ccc32)cc1,88% (active),-1,99% (active),inactive,inactive,inactive,inactive,
C=CCn1ccc2c3c(N)nc(N)nc3ccc21,91% (active),-7,89% (active),inactive,inactive,inactive,inactive,
Cc1cc2c3c(N)nc(N)nc3ccc2n1C,-2%,-5,95% (active),inactive,inactive,inactive,inactive,
COc1cc(Cc2cnc(N)nc2N)cc(OCCCCNS(=O)(=O)C(F)(F)F)c1OC,-5%,7,84% (active),inactive,inactive,inactive,inactive,
Cc1c(Cc2ccc(C(C)C)cc2)cnc2nc(N)nc(N)c12,-3%,6,97% (active),inactive,inactive,inactive,inactive,
Cc1nc2nc(N)nc(N)c2c(C)c1Cc1ccc([N+](=O)[O-])cc1,11%,-1,98% (active),inactive,inactive,inactive,inactive,
CC(CO)(CO)NCc1cc2ccc3ccsc3c2c2ccccc12,98% (active),2,96% (active),inactive,inactive,inactive,inactive,
Cc1nc(C)c(-c2ccc(Oc3ccc(OC(F)(F)F)cc3)cc2)c(OC(=O)c2ccc(CN(C)C)cc2)c1Cl,98% (active),6,98% (active),inactive,inactive,inactive,inactive,
Nc1nc(N)c2c(ccc3c2ccn3Cc2ccc(Br)cc2)n1,98% (active),-13,101% (active),inactive,inactive,inactive,inactive,
Cc1[nH]c(C)c(-c2ccc(Oc3ccc(Cl)c(Cl)c3)cc2)c(=O)c1Br,96% (active),-1,97% (active),inactive,inactive,inactive,inactive,
Cc1ccc(Cc2cccc3nc(N)nc(N)c23)cc1,0%,-2,92% (active),inactive,inactive,inactive,inactive,

Structure (SMILES),growth inhibition [1],inhibition [2] [%],growth inhibition [3],outcome [4],outcome [5],outcome [6],outcome [7],inhibition [8]
COc1ccc(-c2cnc(N)nc2N)cc1Cl,1%,4,84% (active),inactive,inactive,inactive,inactive,
Cc1cc(=O)c(-c2ccc(OCc3ccc(Cl)cc3)cc2)c(C)[nH]1,76% (active),-1,93% (active),inactive,inactive,inactive,inactive,
NC(N)=NC(=O)Nc1cc(Br)c(Cl)c(C(F)(F)F)c1,91% (active),0,101% (active),inactive,inactive,inactive,inactive,
O=C(NCCCCN1CCN(c2nsc3ccccc23)CC1)c1ccccc1C(=O)NCCCCN1CCN(c2nsc3ccccc23)CC1,22%,-8,100% (active),inactive,inactive,inactive,inactive,
Cc1[nH]c(C)c(-c2ccc(Oc3cccc(C(F)(F)F)c3)cc2)c(=O)c1Br,97% (active),4,99% (active),inactive,inactive,inactive,inactive,
CN1CCN(c2ccc3nc(-c4ccc5nc(-c6ccc([N+](=O)[O-])c(N)c6)[nH]c5c4)[nH]c3c2)CC1,101% (active),-7,100% (active),inactive,inactive,inactive,inactive,
Cc1[nH]c(C)c(-c2ccc(Oc3ccc(Cl)c(Cl)c3)cc2)c(=O)c1Cl,97% (active),-1,100% (active),inactive,inactive,inactive,inactive,
CCCCN(CCCC)Cc1cc(N(C)c2ccc([N+](=O)[O-])cn2)ccc1O,98% (active),7,98% (active),inactive,inactive,inactive,inactive,
CC(C)C(=O)Nc1c(F)cc(F)cc1CCc1ccc(O)cc1,91% (active),2,90% (active),inactive,inactive,inactive,inactive,
c1ccc2c(c1)cc(CNCCCN1CCN(CCCNCc3cc4ccccc4c4ccccc34)CC1)c1ccccc12,98% (active),2,101% (active),inactive,inactive,inactive,inactive,
CCN(c1ccc(O)c(CN2CCCCC2)c1)c1ccc([N+](=O)[O-])cn1,64% (active),2,94% (active),inactive,inactive,inactive,inactive,
CNC(=O)c1ccc(/C=C/C(=O)N2CCc3ccc(-c4ccccc4)cc3C2c2cccc(C(F)(F)F)c2)cc1 (configuration not stated),,5,91% (active),inactive,inactive,inactive,inactive,9%
Clc1ccc(CNCCCCCCCNCc2ccc(Cl)c(Cl)c2)cc1Cl,49%,-7,99% (active),inactive,inactive,inactive,inactive,
COc1ccc2c(c1)C(C)(CCCN(C)C)C(=O)N2C (configuration not stated),,-3,93% (active),inactive,inactive,inactive,inactive,8%
O=C(Nc1cccc(Cl)c1)c1cc2ccccc2cc1O,,-8,97% (active),inactive,inactive,inactive,inactive,4%
N=C1SC(=Cc2cn[nH]c2-c2ccc(F)cc2)C(=O)N1c1nccs1,,-3,91% (active),inactive,inactive,inactive,inactive,28%
CN(C)c1ccc(NC(=O)Nc2ccnc3ccccc23)cc1Br,,3,98% (active),inactive,inactive,inactive,inactive,21%
COc1ccc(CNC(=O)Nc2cccc(-c3csc(N=C(N)N)n3)c2)cc1,,1,80% (active),inactive,inactive,inactive,inactive,8%
COc1ccc(CCN2CC[C@H](CNc3nc(-c4ccccc4)nc4ccccc34)C2)cc1S(N)(=O)=O,,-4,85% (active),inactive,inactive,inactive,inactive,54% (active)
C[C@H]1CN(Cc2ccc(-c3cccc(CNC(=O)c4cccc(C(=O)c5ccc(Cl)c(Cl)c5)c4)c3)s2)CCN1,,3,99% (active),inactive,inactive,inactive,inactive,3%
Nc1nc(N)c2cc(Cc3ccc([N+](=O)[O-])cc3)cnc2n1,-3%,-2,91% (active),inactive,inactive,inactive,inactive,
Cc1[nH]c(C)c(-c2ccc(Oc3ccc(Cl)cc3)c(Cl)c2)c(=O)c1Br,96% (active),-1,97% (active),inactive,inactive,inactive,inactive,
Cc1csc2nc(C(C)c3ccc(NC(=O)c4cccs4)cc3)oc(=O)c12 (configuration not stated),,-3,90% (active),inactive,inactive,inactive,inactive,-5%
